Sampled rows, rich in hits. Any-hit rate of the full collection: about 2%.
TDP43 rescue – rescues yeast growth from TDP-43 toxicity | TDP-43 expressing yeast growth rescue, BacTiter-Glo, 24 h | Potency, µM (doses to about 46.1 µM), inactives show at the highest dose growth rescue (activation), most hits filed as activators | actives 1.8% (n = 410,000) | AID 652104; further: % of control where 0% means no effect; nearly all actives have a fitted effect of over 50% in size
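Readout is BacTiter-Glo luminescence of cell growth, so inhibitors register as activators. TDP-43-expressing yeast at OD600=0.02 in galactose medium, after raffinose pregrowth to mid-log, were incubated with compound for 24 hr at 30 deg C.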
Abeta rescue – restores growth of yeast expressing A-beta42 peptide | yeast expressing A-beta42, growth rescue, OD600, 48 h; response scale: 0% DMSO, 100% iron-clioquinol control | Potency, µM (doses to about 46.1 µM), actives largely listed as activators | actives 0.063% (n = 410,000); further: nearly all actives have a fitted effect of over 55% in size
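Growth rescue measured by 600 nm absorbance after 48 h yeast culture at 30 C with compound. Values normalized between DMSO and an equimolar ferric chloride plus clioquinol control.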
aSyn rescue – alpha-synuclein toxicity inhibition in yeast; AID 652106; Potency, µM (top dose mostly 46.1 µM), for the others: at the highest dose growth rescue (activation), usual class: activators; Yeast expressing alpha-synuclein, growth rescue, BacTiter-Glo, 24 h; actives 0.14% (n = 370,000); further: % of control where 0% means no effect; nearly all actives have a fitted effect of over 65% in size
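Readout is rescue of growth in alpha-synuclein-expressing yeast, so inhibitors of toxicity appear as activators. Growth after 24 hr at 30 deg C in galactose medium is quantified by luminescence.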
MBNL1-CUG inh – MBNL1-poly(CUG) RNA binding inhibition; TR-FRET MBNL1-His/biotin-(CUG)12 binding, 665/545 ratio; Potency, µM (titrated, usually from 57.5 µM), for inactives: at the top dose activity change, negative = inhibition, actives largely listed as inhibitors; actives 0.036% (n = 280,000); AID 2675; active means well fitted inhibition curve with a large enough effect in the signal ratio, with a control signal flat, not every such curve was filed as active; inconclusive means small, poorly fitted or top-dose-only effect, or effect the other way, or a change in a side signal; inactive means no such curve, though single readings can be large or run the other way; the % refers to the signal ratio; further: on the % scale 0 is the no-effect control and ±100 the full control effect
Target sequence (Q9NR56 whole entry, looked up): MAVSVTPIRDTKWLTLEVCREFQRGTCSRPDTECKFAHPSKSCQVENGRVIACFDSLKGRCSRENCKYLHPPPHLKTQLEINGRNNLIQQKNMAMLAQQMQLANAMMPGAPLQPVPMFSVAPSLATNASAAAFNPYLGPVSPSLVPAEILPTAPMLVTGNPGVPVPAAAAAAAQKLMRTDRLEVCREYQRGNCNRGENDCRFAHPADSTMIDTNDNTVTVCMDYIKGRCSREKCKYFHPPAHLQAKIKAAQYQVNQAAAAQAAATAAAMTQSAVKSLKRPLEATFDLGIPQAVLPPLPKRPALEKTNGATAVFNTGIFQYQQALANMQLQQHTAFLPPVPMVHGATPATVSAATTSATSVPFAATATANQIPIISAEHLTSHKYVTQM
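Compound titration spanned 92 nM–58 uM against the MBNL1-His/biotin-(CUG)12 complex. After 60 min at room temperature with 5 nM streptavidin-XL665 and 0.055 ng/ul terbium anti-His, ratiometric 665/545 nm emission (Ex 340 nm) normalized to controls.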
FUS yeast rescue – FUS proteinopathy suppression in yeast; S. cerevisiae FUS-expressing, growth rescue, OD600, 24 h; Potency, µM (highest dose often 76.6 µM), actives largely listed as activators; actives 0.24% (n = 390,000);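 further: plate controls were DMSO vehicle for no effect and reference control for full effect; nearly all actives have a fitted effect of over 55% in size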
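Galactose (2%) drives FUS expression in yeast precultured in raffinose; seeding density OD 0.005. Test compounds incubated 24hr at 30C and 99% humidity before absorbance at 600 nm was measured.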
Glioma ERSR ind – inducers of ER stress response in human glioma cells; U87-MG GRP78 promoter luciferase reporter, 16 h; Potency, µM, without a hit: at the top dose activation, most hits filed as activators; AID 602332; actives 0.02% (n = 420,000); further: series mostly up to about 76 µM; % of control where 0% means no effect; nearly all actives have a fitted effect of over 35% in size
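Stably transfected U87-MG human glioma cells carrying a GRP78-based luminescent sensor were seeded at 1000 cells/well, pin-dosed with compounds and incubated 16 h. Luciferase reagent was then added, and end-point luminescence was read after 10 min at room temperature.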
Active calls of the source: *; i = inactive; u = inconclusive; x = not tested or not shown; [ ] = dose if it differs, or a comment. Unless noted, the call rests on the fitted dose curve; in most records, active means well fitted curve in the direction sought with a large enough effect; inconclusive means small, poorly fitted or top-dose-only effect, or another doubt; inactive means no such curve, though single readings can be large; an effect the other way counts as inactive or inconclusive. Potency means the concentration at half of the fitted maximal effect.

SMILES | TDP43 rescue | Abeta rescue | aSyn rescue | MBNL1-CUG inh | FUS yeast rescue | Glioma ERSR ind
CCOc1ccc(N(CC(=O)Nc2c(C)n(C)n(-c3ccccc3)c2=O)S(=O)(=O)c2ccc3c(c2)N(C(=O)C2CCC2)CC3)cc1 | x | x | x | x | i | x
CSc1ncccc1C(=O)NCC1Cc2cc(F)cc(-c3cncnc3)c2O1 (configuration not stated) | x | x | x | x | x | -4%
Brc1ccc(-c2nc(-c3ccncc3)no2)o1 | 13µM* | i | 3% | 108% | i | 2%
O=C(Nc1ccc(F)c(Cl)c1)C1CCCN(c2cnccn2)C1 (configuration not stated) | u | i | u | 3% | i | -6%
N#Cc1c(-c2ccccc2)cc(C2CC2)nc1N | 13µM* | i | 0% | -5% | i | 6%
CC(=O)Nc1ccc(C2Nc3c(C)cc(C)cc3-c3cc(C)nn32)cc1 (configuration not stated) | -23% | i | x | x | i | -3%
Cc1ccc2nc(NC(=O)CSc3nccn3Cc3ccc(Cl)cc3)sc2c1 | 11µM* | i | x | x | i | -2%
COc1ccc(OC)c(CNc2ccc([N+](=O)[O-])cc2C)c1 | u | i | -1% | 24% | i | -9%
Cc1ccc(OCC(=O)Nc2ccc(Cl)c(-c3nc4ncccc4o3)c2)cc1C | 18µM* | i | u | x | i | -5%
O=C1N2Cc3ccccc3C2CS(=O)(=O)N1Cc1ccccc1 (configuration not stated) | x | x | x | x | i | x
COc1cccc(C(NC(C)=O)c2nc(-c3cccs3)cs2)c1 (configuration not stated) | u | i | 6% | x | i | 2%
COc1ccc(CCNC(=S)NC(=O)c2ccccc2)cc1OC | 19% | i | 2% | -4% | i | -1%
CC(C)(C)c1ccc(/C=N/NC(=S)NCc2ccccc2)cc1 | 7% | i | 0% | -3% | i | -3%
COc1ccc(COC(=O)C2CCN(C(=O)c3ccc(Cl)cc3)CC2)cc1F | -6% | i | 1% | x | i | -3%
CC(=O)c1cccc(NC(=O)CCc2c(C)nc3c(c(C)nn3-c3ccccc3)c2C)c1 | 6.3µM* | i | x | x | i | -4%
COC(=O)CNc1nc(Cl)nc(NC2CCCCC2)n1 | 12% | i | -7% | 1% | i | -1%
COC(=O)c1ccc2c(C)c(C3(O)CCCCC3)[nH]c2c1 | 20µM* | i | 0% | x | i | 5%
CNC(=O)c1ccc(Nc2nc(-c3ccccc3)nc3ccccc23)cc1 | 0% | i | 12% | 4% | i | -4%
CC12CCC(O)CC1=CCC1C2CCC2(C)C3=NN=CC3CC12 (configuration not stated) | 16µM* | i | u | x | i | -3%
Cc1cc(N/N=C/c2ccc([N+](=O)[O-])o2)nc2ccccc12 | 13µM* | i | 0% | u | i | 3%
Fc1ccc(-c2nc3c4ccccc4ccn3c2Cc2cccc(Cl)c2)cc1 | 14µM* | i | 17% | x | i | 1%
CCCC[n+]1c(/C=C/c2c(OC)cc(OC)cc2OC)ccc2ccccc21 | x | x | -29% | x | x | -8%
CC(C)C[C@@H](NC(=O)[C@@H](COC(C)(C)C)NC(=O)[C@H](Cc1ccc(O)cc1)NC(=O)[C@@H](CO)NC(=O)[C@@H](Cc1c[nH]c2ccccc12)NC(=O)[C@@H](Cc1cnc[nH]1)NC(=O)[C@@H]1CCC(=O)N1)C(=O)N[C@H](CCCN=C(N)N)C(=O)N1CCC[C@H]1C(=O)NNC(N)=O | x | x | x | x | x | -4%
Cc1c(C(=O)NCC2COCCO2)cnn1-c1nccc(-c2cccs2)n1 (configuration not stated) | x | x | x | x | x | 2%
CCc1ccc(NC(=O)c2cnn(-c3ccccc3)c2-n2cccc2)cc1 | -6%[9.22 µM] | i | x | x | i | -3%
SMILES | TDP43 rescue | Abeta rescue | aSyn rescue | MBNL1-CUG inh | FUS yeast rescue | Glioma ERSR ind
Cc1ccc2nc(N3CCCCCC3)c(CN(CC3CCCO3)C(=O)c3cncs3)cc2c1 (configuration not stated) | x | x | x | x | x | -5%
COc1ccc([C@H]2CC(=O)C=C(c3ccc4ccccc4c3)C2)cc1OC | 16µM* | i | 10% | x | i | -3%
CCCCCCCCN1CN2Cc3ccccc3C2CS1(=O)=O (configuration not stated) | x | x | x | x | i | x
S=c1[nH]nc(-c2cc3c(s2)-c2ccccc2CC3)o1 | 14µM* | i | -7% | 25% | i | 7%
COc1cc(OC)c(C2N(C)c3ccccc3N2C)cc1OC | x | x | x | -1% | x | x
COc1ccc(Cl)cc1NC(=O)CN(C)CC(=O)Nc1ccc(C)cc1Br | 18µM* | i | 3% | 0% | i | -2%
Cn1ncc2c(N3CCN(c4ccccc4F)CC3)ncnc21 | 13µM* | i | 6% | -4% | i | 0%
O=C(NC(=S)Nc1ccc(-c2ccccc2)cc1)c1ccccc1 | -7% | i | 14% | x | i | 13%
Cc1ccc(CSCCC(=O)NCc2ccc(F)cc2Cl)cc1 | 22µM* | i | x | x | i | 3%
COC(=O)C1=C2c3[nH]c4ccccc4c3CCN2C(=O)CC1 | 10µM* | i | 10% | x | i | -4%
COc1cc2c(cc1OC)/C(=C/C(=O)c1ccc(F)cc1)NCC2 | 10µM* | i | 6% | u | i | -5%
COc1cccc(S(=O)(=O)Nc2noc3ccccc23)c1 | u | i | 0% | -9% | i | -4%
CC[C@@H]1[C@H]2CCCC(=O)N3CC[C@@H](C[C@@H]1OC(=O)Nc1ccc4c(c1)OCO4)[C@@H]23 | x | x | x | x | x | -3%
COc1ccc(-c2cnc3c(NC=O)cc(-c4ccccc4)cn23)cc1OC | u | i | 4% | x | i | -1%
Cc1c(C(=O)O)cnc2cc(-c3ccc(Cl)cc3)nn12 | 3.5µM* | i | -4% | u | i | -4%
C[C@@H]1[C@H](c2ccccc2)OCCS(=O)(=O)N1Cc1ccc(Cl)cc1 | x | x | x | x | x | -4%
CCn1c(C(=O)N2CCC(C(=O)N3CCN(c4ccc(OC)cc4)CC3)CC2)cc2sccc21 | 22µM* | i | x | x | i | -3%
O=S(=O)(NCCOc1ccccc1F)c1cccc(Br)c1 | 13µM* | u | 9% | x | i | -7%
CC(=O)c1sc(Nc2ccc3c(c2)OCO3)nc1C | 13µM* | i | 30% | x | i | 2%

Screens: PubChem BioAssay, National Center for Advancing Translational Sciences (NCATS)
